For 40 compounds, growth results are on record in PubChem BioAssay (NCI).

SMILES strings stand for the structures. The panel holds about 83,000 compounds, 20% with a hit somewhere; the sample as a whole holds those more often.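 In brief: 96-well plates, 48 h treatment, single concentration, percent growth endpoint.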 A number with no mark means an inactive call. Calls of active or inactive are those of the source.

This assay relates to RPMI-8226 leukemia. Description: NCI-60 one-dose screen, 48 h (100 = growth as untreated, 0 = no growth, -100 = all killed). As to conditions: 10 µM unless noted. The method, then:
Growth inhibition of the RPMI-8226 human tumor cell line is measured as a screen for anti-cancer activity. Cells are grown in 96 well plates and exposed to the test compound for 48 hours. Compounds are tested at a single concentration, which is 10^-5 M for most compounds. The reported endpoint is percent growth (GI% or GIPRCNT), where numbers from 0 - 100% represent growth inhibition, and numbers from -100% - 0 represent cell death. For example, a value of 40 represents 60% growth inhibition. A value of 0 means no net growth occurred over the course of the experiment. A value of -40 indicates 40% of cells at the beginning of the experiment died by the end of the experiment. A value of -100 means all cells are dead at the end of the experiment.
NCI-60 Human Tumor Cell Lines Screen was performed using the standard one-dose NCI protocol, which is described in more detail at https://dtp.cancer.gov/discovery_development/nci-60/default.htm.
Compounds with GIPRCNT values below 10 were considered active. Activity score was based on GIPRCNT using the following formula: […]
Score is 0 for GIPRCNT values of 100 or above, 50 for GIPRCNT values of 0, and 100 for GIPRCNT values of -100.
On to `COc1ccc(/C=C\c2cc(OC)c(OC)c(OC)c2)c(NS(=O)(=O)c2ccc(C(C)(C)C)cc2)c1O`, for which the growth was 27.9%.

Turning to `Clc1ccc2c(c1)NC1(CCSc3ccccc31)n1nccc1-2` (stereo not given), the growth is 94.6%.

`Cc1cc(Nc2nc(C(=O)Nc3ccccc3)nc3ccccc23)n[nH]1`: the growth is 59.6%.

With `O=C1CCCCC=C1C[N+](=O)[O-]`, the growth was 60.6%.

Take `O=S(=O)(NCCNc1nccc(-c2c(-c3ccccc3)nc3sccn23)n1)c1ccc(O)cc1`: the growth was 52.8%.

Take `Nc1c(C(=O)c2ccc(F)cc2)sc2nc3c(cc12)CCCC3`: the growth is 77.6%.

Take `COc1cc(OC)c(C(=O)/C=C/c2cccc(C#N)c2)c(OC)c1`: the growth is 1.52% (active).

For the compound `COc1ccc(/C(=N\O)c2cc(OC)c(OC)c(OC)c2)c(OC)c1N`, the growth is 24.2%.

Consider `COc1ccc2c(c1)NC(=O)CN2c1nc(NC2CC2)nc2ccccc12`, for which the growth is 32.7%.

On to `CC(C)C[C@H](NC(=O)[C@@H](Cc1ccccc1)n1ccc(Nc2ccccc2)cc1=O)B(O)O`, for which the growth is -16% (active).

`Cc1cccc(-n2c(C)nc3ccc(NC(=O)NCCCl)cc3c2=O)c1`: the growth was 97.6%.

With `c1ccc(CCn2nnc3c(Nc4ccc(N5CCOCC5)cc4)ncnc32)cc1`, the growth was 68.2%.

For the compound `CCc1c(C(=O)Nc2ccc3ccccc3c2)[nH]c(C)c1C(C)=O`, the growth is 75.8%.

Turning to `COc1cc(/C=C2\C=C(c3ccc(F)cc3)N(Cc3ccccc3)C2=O)cc(OC)c1OC`, the growth is 50.7%.

For the compound `COc1ccc(NC(=O)/N=c2\oc3c(OC)cccc3cc2-c2cc3ccccc3[nH]2)cc1`, the growth was 173%.

`ClC1=C(Cl)C(Cl)=C(Cl)C1=Cc1ccc(Cl)cc1Cl`: the growth is -10.7% (active).

As to `COc1cc(C(=O)OCCCCCCCCCCC[P+](c2ccccc2)(c2ccccc2)c2ccccc2)ccc1O`, the growth is -9.32% (active).

For `CN(C)c1ccc(-c2ccc(-c3ccc(C(=N)N)cn3)o2)cc1`, the growth is -43.4% (active).

For the compound `CN(C)c1ccc(C2CC(c3ccccc3)=NN2/C=C2\SC(=O)NC2=O)cc1` (stereo not given), the growth was 87.7%.

As for `Cc1cccc2cc(/C=C/C(=O)/C=C/c3ccc(Cl)cc3)c(=O)[nH]c12`, the growth is 6.05% (active).

On to `COc1cc(-c2cc(/C=C3\CCCCC3=O)[nH]n2)cc(OC)c1OC`, for which the growth is 86.4%.

Take `COc1ccc(Cl)cc1NC(N)=S`: the growth is 100%.

For the compound `c1ccc2nc(-c3ccc4ccccc4n3)ccc2c1`, the growth is 90.8%.

With `NC(N)=NC(N)=Nc1ccccc1-c1ccccc1`, the growth was 112%.

For the compound `COc1cc(NC(=O)CCl)ccc(=O)c1`, the growth was 85.4%.

`CCn1c(=O)c2c(=O)c3c4c(oc3oc2c2ccccc21)C(=O)c1ccccc1C4=O`: the growth was 33.5%.

Regarding `CCCCC[C@@H]1Cc2cc(O)c(C(=O)O)c3c2[C@H](C[C@@]2(CCCO2)O3)O1`, the growth is 98.7%.

In the case of `COc1ccc(OC)c(-c2ccc(-c3ccccc3N)c3[nH]c4ccccc4c23)c1`, the growth is 70.3%.

With `O=S(=O)(NCCCNc1nccc(-c2c(-c3ccccc3)nc3sccn23)n1)c1ccc(F)cc1`, the growth was 38.8%.

As to `O=c1cc(C2NCCc3c2[nH]c2ccccc32)c2c(ccc3ccccc32)o1` (stereo not given), the growth is 73.6%.

As for `NC(=O)c1ccc2c(c1)OCO2`, the growth is 106%.

For the compound `Cc1ccc2c(c1)C(=O)C(c1c(-c3[nH]c(=O)c4ccc(C)cc4c3O)c(O)c3ccccc3c1O)=NC2=O`, the growth was 32.8%.

`COc1cccc(NC(=O)c2sc3nc4c(cc3c2N)CCCC4)c1`: the growth was -4.6% (active).

On to `Clc1nc2ccccc2nc1CI`, for which the growth was 77.6%.

Regarding `CCC1CCc2nc3sc(C(=O)Nc4ccccc4F)c(N)c3cc2C1` (stereo not given), the growth was 47.5%.

Consider `O=C(NCCCN1CCN(CCCNC(=O)C2CCCCC2)CC1)C1CCCCC1`, for which the growth is 93.3%.

Consider `COc1ccc(-n2cnc3c(sc4ncc(Cl)cc43)c2=O)cc1`, for which the growth is 48.2%.

As for `CCOC(=O)c1ccccc1NC(c1ccccc1)c1ccc2cccnc2c1O` (stereo not given), the growth is 17.5%.

In the case of `Cc1ccnc2nc(C(=O)OCC(=O)Nc3ccc(-c4ccccc4)cc3)nn12`, the growth is 98.1%.

As to `Clc1ccc(-c2nc(-c3ccco3)cn3ccnc23)cc1`, the growth was 52.9%.
